Compound activity as filed in PubChem.
Compounds with a hit are over-represented: about 2.4% of the library has one in this group of screens.
HSF1 inh – HSF1 inhibition | NIH3T3-HGL HSE-luciferase, MG132-induced, luminescence 8 h; active compounds read low | activity change, negative = inhibition, % at 7.5 µM (by protocol) | actives 0.77% (n = 300,000);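 active = more than half of replicate wells show activity change below -50%, luminescence cut by over half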;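 also: luciferase reports HSF-1 transcriptional activity via heat shock element; 0% = median of DMSO wells and -100% = zero luminescence signal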
STAT3 blocker – inhibitors of IL-6 induced STAT3 signaling | inhibition, % at 5.5 µM | actives 0.89% (n = 190,000) | U3A cells, IL-6 STAT3-luciferase reporter, luminescence; host cell line lacks STAT1 | AID 862;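 active = inhibition above the mean inhibition across all screened compounds plus 3 SD, cut at about 44% in these data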;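 also: 0% = DMSO only wells and 100% = 100 µM nifuroxazide control wells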
C8 TRAIL sens – caspase-8 TRAIL sensitization; inhibition (viability loss, TRAIL sensitization), % at 10 µM; AID 624354; actives 1% (n = 360,000); NB7+C8 cells + TRAIL, ATPlite viability luminescence;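 active = compounds causing at least 50% loss of cell viability in the single-dose screen, relative to plate controls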
HSP90 inh – inhibitors of HSP90 luciferase refolding in rabbit reticulocyte lysate | luciferase refolding luminescence, 3 h | inhibition, % at 5.6 µM | actives 0.91% (n = 290,000);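 active = inhibition above the screen-wide mean plus 3 SD, computed separately per campaign, cut at about 16% in these data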;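 also: 0% = DMSO wells and 100% = 60 µM geldanamycin wells; inhibitors lower the luminescence because luciferase stays unfolded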
STAT1 blocker – STAT1 signaling inhibition; NIH 3T3 STAT1-luciferase reporter, IFN-gamma, luminescence; inhibition, % at 5.5 µM; actives 0.35% (n = 200,000);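 active = inhibition above a set limit, the mean inhibition across all tested compounds plus 3 SD, cut at about 34% in these data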;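 also: 0% = IFN-gamma with DMSO and 100% = IFN-gamma with 300 µM nifuroxazide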
PPC-1+TRAIL kill – kills PPC-1 cancer cells in the presence of TRAIL; cell killing (% activity), % at 4 µM or 5 µM; actives 0.41% (n = 220,000); PPC-1 cells + TRAIL, ATPLite viability luminescence;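 active = cell killing above 50% in the first pass at 4 µM, then a duplicate retest at 5 µM averaging 50% or more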;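 also: plate controls were cells with TRAIL plus DMSO for no effect and medium-only wells lacking cells for full effect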
An asterisk follows results filed as active; ? = inconclusive; · = no result shown.

SMILES | HSF1 inh | STAT3 blocker | C8 TRAIL sens | HSP90 inh | STAT1 blocker | PPC-1+TRAIL kill
CC(C)C[C@H]1CN(CCCC[C@H]2CNC(=O)C(=O)N2CCC2CCCCC2)C(=O)C(=O)N1CC1CCCCC1 | · | · | 17.6 | · | · | ·
C=C1CC(Cn2cc(Br)c(=O)[nH]c2=O)(c2ccc(-c3ccccc3)cc2)OC1=O (centres undefined) | 29.9 | · | 94.2* | · | · | ·
Nc1nc(N)c2cc(S(=O)(=O)c3cccc(C(F)(F)F)c3)ccc2n1 | · | · | 73.4* | · | · | ·
CCn1c(=O)c([N+](=O)[O-])c(Cl)c2ccccc21 | 226.1 | 7.5 | 51.9* | 2.4 | -21.4 | 12.3
C[C@H](CO)N1C[C@H](C)[C@H](CN(C)S(=O)(=O)c2ccc(F)cc2)OCc2cnnn2CCCC1=O | · | · | -6.5 | · | · | ·
CN1CCCCc2c1nc1ccccc1c2N (tested in a mixture with another compound) | -4.9 | -2.0 | 12.4 | -0.9 | -5.6 | -19.7
Cn1c(C(=O)NN)cc2cc(OCc3ccccc3)ccc21 | -84.3* | · | -2.8 | · | · | ·
Cc1ccccc1Nc1cc2ccccc2c(=O)[nH]1 | 11.3 | 10.6 | 88.4* | 7.4 | -1.4 | 20.8
COc1ccc2cc(/C=N/NC(=O)c3ccc(CN(c4cccc(Cl)c4Cl)S(C)(=O)=O)cc3)c(Cl)nc2c1 | 1.4 | 20.5 | 10.5 | -2.5 | 9.8 | 50.6*
Cc1cc(C(=O)CSc2nn(-c3ccccc3)c(=S)s2)c(C)n1Cc1ccco1 | 8.0 | -0.8 | -7.1 | 0.9 | 0.6 | 10.3
CCOC(=O)C1CCN(S(=O)(=O)c2ccc(C)cc2)CC1 | -3.0 | -14.0 | -5.8 | 1.2 | -0.9 | -2.9
COc1ccc(-c2cn(-c3ccccc3)nc2CO)cc1 | -88.6* | · | 0.3 | -4.8 | · | ·
CC1(C)Cc2c(sc3nc(C4CC4)n(N)c(=O)c23)CO1 | -60.2* | · | 15.5 | -1.6 | · | 15.7
O=C(CCl)N(CCc1ccccc1)CCc1ccccc1 | -3.1 | · | 94.9* | 3.9 | · | ·
CC1(C(=O)NCc2ccccc2)CSCC(=O)N1CC(F)(F)F (centres undefined) | · | · | 6.5 | · | · | ·
CCCCOc1ccc(C(=O)Nc2ccc(OCC(=O)N3CCOCC3)cc2)cc1 | 10.8 | · | 69.8* | -1.1 | · | ·
CCOC(=O)CNC(=O)c1sc(NC(=O)c2ccccc2)nc1C | 8.3 | -2.6 | -1.8 | 12.6 | -2.3 | 22.3
O=C(Nc1ccc2c(c1)OCCO2)C1CCC1 | 2.1 | 4.5 | -4.6 | -2.5 | -3.9 | 24.4
CC1CCN(c2ccc(-c3ccc(NC(=O)C(F)(F)F)cc3)nn2)CC1 | -8.0 | · | 88.6* | 4.4 | · | ·
COc1ccc(CNC(=O)c2ccc(CS(=O)(=O)c3ccc(OC)cc3)o2)cc1 | · | · | 1.2 | · | · | ·
CCn1c(NCc2ccc(N(C)C)cc2)nc2ccccc21 | 8.3 | 1.1 | 18.8 | 2.3 | 4.4 | 13.4
Cc1cc(C(=O)COC(=O)c2ccccc2O)c(C)n1CC1CCCO1 (centres undefined) | · | · | 87.0* | · | · | ·
CCCCn1c(NS(=O)(=O)c2ccc(C)cc2)c(S(=O)(=O)c2ccccc2)c2nc3ccccc3nc21 | 0.7 | -7.2 | 77.8* | 1.5 | -0.5 | 9.6
Clc1ccccc1Nc1nc(-c2ccncc2)nc2ccccc12 | -6.7 | · | -13.2 | -0.7 | · | ·
COc1ccccc1N1CCN(c2ccc3ccccc3n2)CC1 | 14.9 | · | 48.0* | 12.6 | · | ·
SMILES | HSF1 inh | STAT3 blocker | C8 TRAIL sens | HSP90 inh | STAT1 blocker | PPC-1+TRAIL kill
Cc1cc(S(=O)(=O)Nc2ccc(C(=O)NC3CC3)cc2)ccc1F | · | · | -11.4 | · | · | ·
CN(NC(=O)C(C)(C)C)c1nc(-c2ccccc2)nnc1C(F)(F)F | 3.4 | 0.4 | 56.0* | -0.3 | 1.0 | 19.1
CCNC(=S)N/N=C/c1cn(Cc2ccc(F)cc2)c2ccccc12 | 19.6 | -8.5 | 10.9 | 2.4 | 0.9 | -10.5
O=C(Nc1ccc(F)c(Cl)c1)c1cc(C2CCCCN2C(=O)CCc2ccccc2)on1 (centres undefined) | · | · | -3.7 | · | · | ·
CCC(=O)O[C@]1(C(=O)SCF)[C@H](C)C[C@H]2[C@@H]3C[C@H](F)C4=CC(=O)C=C[C@]4(C)[C@@]3(F)[C@@H](O)C[C@@]21C | -52.7* | · | · | · | · | ·
Cc1ccc(-c2cnn(-c3ccccc3)c2N)cc1 | 19.2 | · | 78.9* | 14.0 | · | ·
O=C1C=CC(O)C2(CO)OC12 (centres undefined) | · | · | 19.2 | · | · | ·
O=C(Nc1cccc(NC(=O)c2cccs2)c1)c1ccc([N+](=O)[O-])o1 | 60.3 | · | 34.0 | 32.9* | · | 37.0
O=C(Nc1ccccc1)c1ccc(-c2ccccc2)s1 | 18.8 | -1.6 | 10.8 | 2.6 | -44.0 | 32.7
CCC(=O)Nc1nc2ccc(S(C)(=O)=O)cc2s1 | 3.0 | -21.0 | 4.8 | -3.9 | -32.8 | 1.4
Cc1ccc(NC2=C/C(=N/S(=O)(=O)c3cccs3)c3ccccc3C2=O)cc1 | -94.2* | -34.1 | 95.1* | 0.6 | -17.8 | 37.5
O=C(CNC(=O)c1ccccc1)OC(C(=O)O)c1ccc(F)cc1 (centres undefined) | · | · | 4.1 | · | · | ·
COc1ccc(NC(=O)CCc2nnc3ccc(N4CCC(C)CC4)nn23)cc1OC | -71.3* | · | 0.6 | 1.1 | · | ·
O=C(Nc1ccc(N2CCN(C(=O)c3cccs3)CC2)cc1)c1ccc([N+](=O)[O-])o1 | 9.6 | · | 93.8* | -2.6 | · | ·
O=C(c1ccc2nc(N3CCCCC3)sc2c1)N1CCN(Cc2ccc3c(c2)OCO3)CC1 | -30.9 | 1.7 | -0.3 | 31.4* | -15.2 | 13.0
Nc1nc2n(c1C(=O)c1ccccc1)CCC2 | -70.1* | 0.0 | -7.4 | 2.4 | 1.2 | 23.3
COc1ccc2nc(-c3ccccc3)[nH]c2c1 | 3.5 | 34.3 | 51.2* | 15.1 | -45.3 | 44.1
COc1cccc(OC)c1C(=O)Nc1cccc(-c2ccc(N3CCOCC3)nn2)c1 | 16.6 | · | 72.8* | · | · | ·
CCCCn1nnnc1C(C1CC1)N1CCN(C/C=C/c2ccccc2)CC1 (centres undefined) | · | · | -4.4 | · | · | ·
Cc1onc(-c2c(F)cccc2Cl)c1C(=O)ONC(=O)c1ccccc1 | -6.4 | · | 18.6 | 0.8 | · | -4.9
O=C(NC(=S)Nc1ccc(N2CCCCC2)cc1)c1ccc2c(c1)OCCO2 | -60.6* | 5.2 | 27.4 | 10.9 | -6.5 | 19.6
COc1ccc(CN2C[C@@H](CO)O[C@@H](n3cnc4c(N(C)C)ncnc43)C2)cc1 | · | · | -10.7 | · | · | ·
Cc1cc(C)c2c(n1)SCC(=O)N2CC(=O)Nc1c(C)cccc1C | -4.3 | · | 4.7 | -7.8 | · | ·
O=C(NCc1cccc(C(F)(F)F)c1)c1[nH]c(C(F)(F)F)nc1-c1ccccc1 | · | · | 2.5 | · | · | ·
COc1ccc2c(c1OC)C(=O)N(c1cccc(C)c1)C2 | 32.2 | 22.4 | 65.1* | -1.9 | -36.2 | 14.6
Cc1ccc2nc(/C(C#N)=C\c3ccc([N+](=O)[O-])o3)[nH]c2c1 | ? | 8.5 | 80.7* | 3.5 | 8.7 | 32.3
CCC(COC)Oc1cc(NCc2ccccc2)c2ncn(C(C)C)c2c1 (centres undefined) | · | · | 57.8* | · | · | ·
